According to PubChem BioAssay (Tox21):
Inconclusive results are not listed. Activity calls are given as the source filed them. Calls come from the whole dose curve; as a rule, active = well fitted activation curve with a large enough effect in the repeat runs; inconclusive = weak or mixed curves; inactive = no such curve, though single readings can be large or run the other way.

Each molecule was assayed against Aryl hydrocarbon receptor (Homo sapiens) (UniProt P35869) (assay: qHTS assay to identify small molecule that activate the aryl hydrocarbon receptor (AhR) signaling pathway (AID 743085;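 note: HG2L7.5c1 human HepG2 liver cells with stably integrated DRE-driven firefly reporter; nearly all actives have a fitted effect of over 15% in size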)). Conditions: HepG2 AhR-luc (HG2L7.5c1), luciferase, 24 h; series mostly up to 70.3 µM; activation: at the top concentration.
Excerpt: U.S. Tox21 Program National Center for Advancing Translational Sciences [NCATS] NIH Chemical Genomics Center [NCGC] U.S. Environmental Protection Agency [EPA] National Institutes of Environmental Health Sciences [NIEHS] National Toxicology Program [NTP] U.S. Food and Drug Administration [FDA] Tox21 Assay overview: The Aryl hydrocarbon Receptor (AhR), a member of the family of basic helix-loop-helix transcription factors, is crucial to adaptive responses to environmental changes. AhR mediates cellular responses to environmental pollutants such as aromatic hydrocarbons through induction of phase I and II enzymes but also interacts with other nuclear receptor signaling pathways. A cell based HepG2-AhR-luc assay (HG2L7.5c1 cell line, developed by Dr. Michael S. Denison, University of California at Davis, was used to assess the activation of AhR. HepG2 (human hepatocellular carcinoma) cells were stably transfected with an Ah receptor-responsive firefly luciferase reporter gene plasmid containing 20 dioxin responsive elements and luciferase reporter gene. Increased luciferase activity can be used to identify the compounds that induce AhR activation.
Tox21 Assay Protocol Summary: 4000 cells in 5 uL/well were dispensed into white wall/solid bottom 1536-well plates using a Multidrop Combi (Thermo Fisher Scientific Inc., Waltham, MA) dispenser. After the assay plates were incubated at 37C for 5 h, 23 nL of compound or DMSO vehicle was transferred to the assay plates by a pintool station (Kalypsys, San Diego, CA). The plates were incubated at 37C for 24 hr. After 1 ul/well of CellTiter-Fluor reagent (Promega, Madison, WI) was added into the assay plates using a Flying Reagent Dispenser (FRD) (Aurora Discovery, CA), the assay plates were incubated at 37C for 30 min. The fluorescence intensity in the plates was measured using a ViewLux plate reader (PerkinElmer, Shelton, CT), followed by the addition of 4 uL of ONE-Glo Luciferase Assay reagent (Promega) using an FRD (Aurora Discovery). After the assay plates were incubated at room temperature for 30 min, luminescence intensity was measured using a ViewLux plate reader (Perkin Elmer).
% is set by controls: 0 for no effect and ±100 for the full control effect.

Sequence of Aryl hydrocarbon receptor (Homo sapiens) (P35869 whole entry, looked up): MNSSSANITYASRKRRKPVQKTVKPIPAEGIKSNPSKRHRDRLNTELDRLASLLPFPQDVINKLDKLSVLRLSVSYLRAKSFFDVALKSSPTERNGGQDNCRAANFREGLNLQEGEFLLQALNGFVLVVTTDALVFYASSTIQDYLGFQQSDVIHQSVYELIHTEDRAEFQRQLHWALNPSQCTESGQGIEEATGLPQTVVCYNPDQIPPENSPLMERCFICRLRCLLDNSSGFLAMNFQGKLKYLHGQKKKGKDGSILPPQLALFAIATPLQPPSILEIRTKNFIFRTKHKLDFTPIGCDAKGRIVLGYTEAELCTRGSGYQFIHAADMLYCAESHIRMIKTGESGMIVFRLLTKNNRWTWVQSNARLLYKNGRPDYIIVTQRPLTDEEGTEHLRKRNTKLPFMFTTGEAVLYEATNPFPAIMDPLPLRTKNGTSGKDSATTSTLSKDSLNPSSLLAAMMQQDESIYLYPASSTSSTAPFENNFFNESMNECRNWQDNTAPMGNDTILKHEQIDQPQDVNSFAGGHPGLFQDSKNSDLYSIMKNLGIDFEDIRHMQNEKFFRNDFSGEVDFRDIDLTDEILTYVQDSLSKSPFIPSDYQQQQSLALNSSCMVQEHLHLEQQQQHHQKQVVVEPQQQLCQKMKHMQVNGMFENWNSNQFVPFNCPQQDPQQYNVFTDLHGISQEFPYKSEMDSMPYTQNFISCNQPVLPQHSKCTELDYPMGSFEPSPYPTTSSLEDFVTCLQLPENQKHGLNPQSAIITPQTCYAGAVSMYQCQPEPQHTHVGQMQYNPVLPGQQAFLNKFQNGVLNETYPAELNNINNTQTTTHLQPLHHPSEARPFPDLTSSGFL

SMILES	activation
CCC(=O)O[C@H]1[C@@H](N2CCCCC2)C[C@H]2[C@@H]3CC[C@H]4C[C@H](OC(C)=O)[C@@H](N5CCCCC5)C[C@]4(C)[C@H]3CC[C@@]21C	-0.314% (inactive)
Cc1cc(C(C#N)c2ccc(Cl)cc2)c(Cl)cc1NC(=O)c1cc(I)cc(I)c1O (stereo not given)	6.25% (inactive)
C[N+]12CCC(CC1)C(OC(=O)C(O)(c1ccccc1)c1ccccc1)C2 (stereo not given)	-0.614% [at 32.5 µM] (inactive)
CNC(C)[C@@H]1CC[C@@H](N)[C@@H](O[C@H]2[C@H](O)[C@@H](O[C@H]3OC[C@](C)(O)[C@H](NC)[C@H]3O)[C@H](N)C[C@@H]2N)O1 (stereo not given in full)	3.23% [at 32.5 µM] (inactive)
Clc1ccc([C@@H]2C[C@H]3CC[C@@H]2N3)cn1	-2.01% (inactive)
C1CCc2nnnn2CC1	-1.26% (inactive)
CN1CCC(N(Cc2cccs2)c2ccccc2)CC1	-1.65% (inactive)
Cc1ccc2c(c1)[C@]13CCCC[C@@H]1[C@H](C2)N(C)CC3	-1.99% (inactive)
Brc1cc(Br)c(Oc2cc(Br)c(Br)cc2Br)cc1Br	-8.48% (inactive)
CN1C2CCC1CC(OC(c1ccccc1)c1ccc(Cl)cc1)C2 (stereo not given)	-13.5% (inactive)
CC[C@@]1([C@@H]2O[C@@H]([C@H]3O[C@@](O)(CO)[C@H](C)C[C@@H]3C)C[C@@H]2C)CC[C@H]([C@]2(C)CC[C@]3(C[C@H](O)[C@@H](C)[C@@H]([C@@H](C)[C@@H](OC)[C@H](C)C(=O)O)O3)O2)O1 (stereo in doubt)	-2.81% (inactive)
CC(C)(c1cc(Br)c(OCCO)c(Br)c1)c1cc(Br)c(OCCO)c(Br)c1	-0.804% (inactive)
CC(=O)CC(C)C	-0.356% (inactive)
Cc1cc(C)c(N)cc1C	7.27% (inactive)
O=[N+]([O-])O[C@@H]1CO[C@H]2[C@@H]1OC[C@@H]2O	-4.23% (inactive)
C#C[C@]1(OC(=O)CCCCCC)CC[C@H]2[C@@H]3CCC4=CC(=O)CC[C@@H]4[C@H]3CC[C@@]21C	-2.09% (inactive)
C[C@]12CC[C@H]3[C@@H](CCC4=CC(=O)CC[C@@]43C)[C@@H]1CC[C@@H]2OC(=O)CCc1ccccc1	-3.58% (inactive)
C[C@@H]1O[C@@H]1P(=O)(O)O	-0.667% (inactive)
COc1cc(C[C@H](C)N)c(OC)cc1Br	-1.88% [at 95 µM] (inactive)
CC[C@@H](O)C(C[C@@H](C)N(C)C)(c1ccccc1)c1ccccc1	-3.35% [at 95 µM] (inactive)
